The text below walks through data of PubChem BioAssay (EPA / NIEHS).

Activity calls are given as the source filed them. The calls were made as follows: active = hit-call score of the fitted dose curve at least 0.9, where 1 is the maximum; inactive = score below 0.9.

Assay [1] in a line: ATG_CRE_CIS: Attagene CIS-FACTORIAL HepG2 Assay for human cAMP Responsive Element (CRE) binding protein 3 (AID 2282926). The note with it: HepG2 CRE cis-reporter, Attagene multiplexed mRNA; actives raise or lower the signal. The method, boiled down: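 Endogenous CRE-binding activity in HepG2 is reported through a cis-regulated transfected reporter. Following a day of exposure, mRNA levels are determined by reverse transcription PCR and fluorescent fragment analysis; fits run in both directions versus DMSO.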

Assay [2] deals with CCAAT/enhancer-binding protein beta (Homo sapiens) (UniProt P17676). Put plainly: ATG_C_EBP_CIS: Attagene CIS-FACTORIAL HepG2 Assay for human CCAAT/Enhancer Binding Protein (C/EBP) beta (AID 2282927). The following applies: HepG2 Attagene cis-factorial transcription factor reporter; actives raise or lower the signal. The method, boiled down: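 Following a 24 h incubation with test chemical, transfected HepG2 cells yielded RNA whose reporter transcripts were quantified by RT-PCR and fluorescent capillary electrophoresis, with DMSO serving as baseline for bidirectional fitting.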

Assay [3] in a line: ATG_CMV_CIS: Attagene CIS-FACTORIAL HepG2 Assay for human CMV (Internal Marker) (AID 2282928).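 Also: endpoint acts as a background internal control marker rather than a target.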 The following applies: HepG2 CMV promoter reporter, transcription factor profiling; actives raise or lower the signal. The method, boiled down:
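HepG2 cells transiently transfected with multiple cis-regulated reporter units; 24 h compound exposure. Reporter mRNA quantified by RT-PCR, 6-FAM primer-extension labeling, HpaI digestion and capillary electrophoresis; bidirectional fitting against DMSO baseline.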

The nature of assay [4]: ATG_DR4_LXR_CIS: Attagene CIS-FACTORIAL HepG2 Assay for human Liver X Receptor (LXR), DR4 submotif (AID 2282929). The following applies: HepG2 Attagene DR4 cis-reporter, mRNA transcription; actives raise or lower the signal. The method, boiled down: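 Cells were transfected with multiple reporter transcription units, exposed to chemicals for 24 hours, then lysed for RNA. Reporter mRNA induction was measured by RT-PCR with capillary electrophoresis detection and fitted in both directions relative to DMSO.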

In assay [5] the target is Aryl hydrocarbon receptor (Homo sapiens) (UniProt P35869). Put plainly: ATG_Ahr_CIS: Attagene CIS-FACTORIAL HepG2 Assay for human Aryl Hydrocarbon Receptor (Ahr) (AID 2282930). The following applies: HepG2 AhR cis-factorial reporter transcription; actives raise or lower the signal. The method, boiled down: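 Values derive from bidirectional fitting against DMSO negative control. Underlying signal: cis-element reporter mRNA in transiently transfected HepG2, harvested 24 h post-dose and measured by RT-PCR plus capillary electrophoresis.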

Assay [6] in a line: ATG_AP_1_CIS: Attagene CIS-FACTORIAL HepG2 Assay for human Activator Protein 1 (AP-1) (AID 2282931). The note with it: HepG2 Attagene cis-factorial AP-1 reporter mRNA; actives raise or lower the signal. The method, boiled down:
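Endogenous transcription-factor activity in human HepG2 liver cells is read through a cis-promoter reporter transcript, sampled 24 h after dosing. Detection uses RT-PCR with capillary electrophoresis; values come from bidirectional fitting relative to DMSO.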

Assay [7] is described as follows: ATG_AP_2_CIS: Attagene CIS-FACTORIAL HepG2 Assay for human Activator Protein 2 (AP-2) (AID 2282932). The following applies: HepG2 AP-2 cis-reporter, Attagene transcription factor profiling; actives raise or lower the signal. The method, boiled down:
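Bidirectional curve fitting against DMSO was applied to reporter mRNA signals from HepG2 cells 24 h after dosing. Cis-promoter reporter units, transiently transfected, were read by RT-PCR plus capillary electrophoresis.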

Assay [8] deals with Retinoic acid receptor alpha (Homo sapiens) (UniProt P10276). The assay is described as follows: ATG_DR5_RAR_CIS: Attagene CIS-FACTORIAL HepG2 Assay for human Retinoic Acid Receptor Alpha (RARE), DR5 submotif (AID 2282934).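 As to AC50: reporter responds to endogenous RAR alpha beta and gamma in HepG2 not RARA alone.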 The following applies: HepG2 Attagene cis-factorial RARE DR5 reporter, mRNA; actives raise or lower the signal. The method, boiled down:
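Endpoint fitted in both directions relative to DMSO as negative control. It reflects DR5 cis-element reporter mRNA induction in transiently transfected HepG2 cells, measured 24 h after dosing through RT-PCR and fluorescent capillary electrophoresis.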

For assay [9], the target named is Transcription factor E2F1 (Homo sapiens) (UniProt Q01094). Put plainly: ATG_E2F_CIS: Attagene CIS-FACTORIAL HepG2 Assay for human E2F Transcription Factor 1 (AID 2282935). The following applies: HepG2 Attagene cis-reporter, E2F reporter RNA transcripts; actives raise or lower the signal. The method, boiled down:
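Multiplexed cis-reporter assay: HepG2, transient transfection, 24 h dosing, mRNA quantitation by labeled RT-PCR and CE.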

Assay [10] in a line: ATG_BRE_CIS: Attagene CIS-FACTORIAL HepG2 Assay for human Bone Morphogenetic Protein (BMP) Response Element (BRE) (AID 2282933). The note with it: HepG2 BMP response element reporter, Attagene transcription factor profiling; actives raise or lower the signal. The method, boiled down:
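Multiplexed cis-reporter assay, HepG2, 24 h exposure. mRNA from reporter units quantified via RT-PCR/CE; DMSO baseline; bidirectional curve fit.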

Sequence of CCAAT/enhancer-binding protein beta (Homo sapiens) (P17676 whole entry, looked up): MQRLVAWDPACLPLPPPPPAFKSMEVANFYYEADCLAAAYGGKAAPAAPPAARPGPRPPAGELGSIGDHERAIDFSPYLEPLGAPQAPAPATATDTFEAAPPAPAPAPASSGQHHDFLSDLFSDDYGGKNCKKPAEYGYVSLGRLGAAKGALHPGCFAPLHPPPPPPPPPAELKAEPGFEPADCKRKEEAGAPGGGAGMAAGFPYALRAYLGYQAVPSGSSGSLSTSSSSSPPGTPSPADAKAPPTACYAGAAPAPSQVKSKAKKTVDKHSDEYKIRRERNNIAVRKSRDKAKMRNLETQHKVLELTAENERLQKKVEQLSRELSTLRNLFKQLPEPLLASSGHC
Sequence of Retinoic acid receptor alpha (Homo sapiens) (P10276 whole entry, looked up): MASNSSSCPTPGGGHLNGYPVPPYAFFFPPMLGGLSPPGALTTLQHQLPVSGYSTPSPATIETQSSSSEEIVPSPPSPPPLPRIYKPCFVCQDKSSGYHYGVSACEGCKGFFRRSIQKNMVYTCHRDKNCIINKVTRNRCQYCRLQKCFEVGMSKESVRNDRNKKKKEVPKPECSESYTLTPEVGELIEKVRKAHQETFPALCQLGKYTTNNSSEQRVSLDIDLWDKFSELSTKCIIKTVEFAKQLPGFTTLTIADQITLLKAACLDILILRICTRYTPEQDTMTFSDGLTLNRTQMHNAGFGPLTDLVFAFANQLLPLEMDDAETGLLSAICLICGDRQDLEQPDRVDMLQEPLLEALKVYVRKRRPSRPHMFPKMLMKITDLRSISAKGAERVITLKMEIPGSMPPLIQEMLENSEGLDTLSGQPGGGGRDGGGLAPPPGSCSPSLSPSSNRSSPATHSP
Sequence of Transcription factor E2F1 (Homo sapiens) (Q01094 whole entry, looked up): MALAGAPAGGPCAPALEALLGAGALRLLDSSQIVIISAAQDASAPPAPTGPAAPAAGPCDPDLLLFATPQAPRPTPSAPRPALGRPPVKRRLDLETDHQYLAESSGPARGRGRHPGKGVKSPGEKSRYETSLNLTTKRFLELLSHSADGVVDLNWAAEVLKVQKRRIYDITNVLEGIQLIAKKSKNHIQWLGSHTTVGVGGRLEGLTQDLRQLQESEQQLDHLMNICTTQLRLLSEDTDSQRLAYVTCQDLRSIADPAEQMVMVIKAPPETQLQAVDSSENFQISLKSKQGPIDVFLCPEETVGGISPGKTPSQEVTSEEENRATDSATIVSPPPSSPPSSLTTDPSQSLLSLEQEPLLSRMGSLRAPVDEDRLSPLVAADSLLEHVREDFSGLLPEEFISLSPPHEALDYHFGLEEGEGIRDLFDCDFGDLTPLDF
Sequence of Aryl hydrocarbon receptor (Homo sapiens) (P35869 whole entry, looked up): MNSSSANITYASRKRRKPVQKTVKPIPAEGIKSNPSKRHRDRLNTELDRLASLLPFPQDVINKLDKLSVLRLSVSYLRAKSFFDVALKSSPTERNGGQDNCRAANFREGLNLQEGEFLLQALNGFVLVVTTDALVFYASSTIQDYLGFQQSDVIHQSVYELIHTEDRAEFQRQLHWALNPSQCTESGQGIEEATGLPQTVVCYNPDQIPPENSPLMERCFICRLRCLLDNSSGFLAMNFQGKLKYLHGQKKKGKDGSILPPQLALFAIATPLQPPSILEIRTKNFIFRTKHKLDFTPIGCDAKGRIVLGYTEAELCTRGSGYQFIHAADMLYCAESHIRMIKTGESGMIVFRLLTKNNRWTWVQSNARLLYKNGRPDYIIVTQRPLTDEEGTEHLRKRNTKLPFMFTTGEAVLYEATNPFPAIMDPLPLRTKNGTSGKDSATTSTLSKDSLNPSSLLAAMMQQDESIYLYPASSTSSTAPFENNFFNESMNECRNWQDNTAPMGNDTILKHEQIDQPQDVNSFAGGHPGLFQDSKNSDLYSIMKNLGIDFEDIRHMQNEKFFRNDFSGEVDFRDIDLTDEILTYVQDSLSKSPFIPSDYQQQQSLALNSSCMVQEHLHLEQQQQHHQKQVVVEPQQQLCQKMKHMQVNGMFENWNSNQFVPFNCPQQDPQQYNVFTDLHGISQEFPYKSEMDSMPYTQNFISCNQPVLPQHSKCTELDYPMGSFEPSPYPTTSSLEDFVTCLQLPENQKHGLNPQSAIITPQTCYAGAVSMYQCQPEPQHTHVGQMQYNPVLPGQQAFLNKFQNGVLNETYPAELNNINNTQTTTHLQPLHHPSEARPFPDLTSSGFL

Consider `C=C1[C@H]2CC[C@@H]3[C@H]2C(C)(C)CCC[C@]13C`, for which the outcome in assay [1], in assay [2], in assay [4], in [5], in assay [6] and in assay [7] was inactive. The result in assay [8] and in assay [9] was inactive. For the same compound, the half-maximal activity concentration (AC50) in assay [3] was 100 µM (active).
Take `C=CC(C)(CCC=C(C)C)OC(=O)C(C)C` (stereo unspecified): the outcome in [1], in assay [2], in assay [4], in assay [5], in assay [7] and in assay [10] was inactive. Further, the compound was classed as inactive in assay [8] and in [9]. Besides, the AC50 in [3] was 141 µM (active); in [6] it was 146 µM (active).
`CC(C)c1ccc2c(c1)CC[C@H]1[C@](C)(CN)CCC[C@]21C`: the outcome in assay [1], in assay [2], in assay [5] and in assay [7] was inactive. Also, the AC50 in assay [3] is 5.78 µM (active); in [4] it was 5.39 µM (active); in [6], 5.99 µM (active); in [8], 6.12 µM (active); in assay [9], 6.03 µM (active).
Regarding `CC=CCO`, the call in assay [1], in assay [2], in assay [3], in assay [4], in assay [5] and in assay [6] was inactive. Moreover, the compound was classed as inactive in assay [7], in assay [8] and in [9].
Regarding `O=P(O)(O)Oc1ccccc1`, the compound was classed as inactive in [1], in [2], in assay [3], in [4], in assay [5] and in assay [6]. Further, the call in [7], in assay [10], in [8] and in [9] was inactive.
Consider `C=C1C2CCC(C2)C1(C)C` (stereo unspecified), for which the result in assay [1], in assay [2], in [3], in [4], in assay [5] and in assay [6] was inactive. In addition, the compound was classed as inactive in assay [10], in assay [8] and in assay [9].
As for `CCCCCCCC(C)=O`, the outcome in assay [1], in assay [2], in [3], in assay [4], in assay [5] and in assay [6] was inactive. For the same compound, the outcome in assay [7], in assay [8] and in assay [9] was inactive.
As for `Cn1c([N+](=O)[O-])cnc1COC(N)=O`, the compound was called inactive in assay [1], in [2], in assay [3], in [4], in assay [5] and in assay [6]. In addition, the result in assay [10], in assay [8] and in assay [9] was inactive.
Take `O=CN1CCCCC1`: the outcome in [1], in [2], in [3], in assay [4], in assay [5] and in assay [6] was inactive. Besides, the result in assay [7], in assay [8] and in assay [9] was inactive.
Consider `CCCC(=O)OCc1ccccc1`, for which the compound was called inactive in assay [1], in [2], in assay [3], in [4], in assay [5] and in assay [6]. Besides, the compound was classed as inactive in [7] and in assay [8].
Take `Cc1cc(O)c(Cl)c(C)c1Cl`: the compound was classed as inactive in assay [1], in assay [2], in [4], in assay [5], in assay [6] and in assay [10]. For the same compound, the call in [8] and in assay [9] was inactive. The AC50 in assay [3] was 23.9 µM (active).
Consider `CC(CC=O)c1ccccc1` (stereo unspecified), for which the compound was called inactive in assay [1], in [2], in [3], in assay [7], in assay [8] and in [9]. In addition, the figures for the half-maximal activity concentration (AC50) in assay [4], in assay [5] and in [6] were 71.7 µM (active), 123 µM (active) and 131 µM (active), respectively.
On to `c1ccc(CCCc2ccncc2)cc1`, for which the call in assay [1], in [2], in assay [4], in assay [5], in [8] and in assay [9] was inactive. Further, the half-maximal activity concentration (AC50) in assay [3] was 43.2 µM (active); in assay [6], 37.7 µM (active); in assay [7] it was 100 µM (active).
`COc1ccc([C@@H]2CC(=O)c3c(O)cc(O[C@@H]4O[C@H](CO[C@@H]5O[C@@H](C)[C@H](O)[C@@H](O)[C@H]5O)[C@@H](O)[C@H](O)[C@H]4O)cc3O2)cc1OC`: the result in assay [1], in [2], in [3], in [4], in [5] and in assay [6] was inactive. Also, the outcome in assay [10], in [8] and in assay [9] was inactive.
Take `CCCCOCCOC(=O)COc1nc(Cl)c(Cl)cc1Cl`: the compound was classed as inactive in assay [1], in [2], in [3], in [4], in [5] and in assay [6]. Besides, the call in assay [10], in assay [8] and in assay [9] was inactive.
With `Cc1ccc2c(c1)C(=O)c1ccccc1C2=O`, the outcome in assay [1], in [2], in [4], in assay [6], in [7] and in [8] was inactive. Moreover, the compound was classed as inactive in assay [9]. Moreover, the AC50 in assay [3] was 21.5 µM (active); in [5], 9.39 µM (active).
Consider `Cc1cnc(NC(=O)C2=C(O)c3ccccc3S(=O)(=O)N2C)s1`, for which the compound was called inactive in assay [1], in [2], in assay [3], in [4], in assay [6] and in [7]. Besides, the result in [10], in assay [8] and in assay [9] was inactive.
With `CCCCC(CC)COC(=O)c1ccccc1` (stereo unspecified), the compound was called inactive in assay [1], in assay [2], in assay [3], in assay [4], in [5] and in [7]. Further, the compound was called inactive in assay [10], in [8] and in assay [9].
Consider `Nc1ccc(N)c(Cl)c1`, for which the AC50 in [1] was 49.6 µM (active); in assay [3] it was 9.98 µM (active); in assay [6], 18.1 µM (active); in [8], 33.4 µM (active). The result in assay [2], in assay [4], in assay [7] and in [10] was inactive.
`CC(=O)OCC(C)OC(C)=O` (stereo unspecified): the result in assay [1], in assay [2], in assay [3], in [4], in assay [5] and in assay [7] was inactive. The outcome in assay [10], in assay [8] and in assay [9] was inactive.
For the compound `CCCCCCCCCCOC(C)=O`, the outcome in assay [1], in [2], in assay [3], in [4], in [5] and in assay [7] was inactive. Moreover, the result in assay [8] and in [9] was inactive.
With `C=C(C)C(=O)OCCO`, the compound was called inactive in assay [1], in assay [2], in assay [3], in assay [4], in [5] and in [7]. Also, the call in assay [10], in [8] and in assay [9] was inactive.
As for `NC(=O)C1CO1` (stereo unspecified), the call in [1], in assay [2], in assay [3], in [4], in assay [5] and in assay [7] was inactive. Further, the compound was called inactive in [10], in [8] and in assay [9].
